Holding throughout (test): DAPPL (digital affinity profiling via proximity ligation, sequencing); 10 mM Tris-HCl pH 7.5, 50 mM NaCl, 1 mM DTT, 4% glycerol, room temperature, 30 min; GST-TFs on glutathione beads, 16-mer random dsDNA library, 0.1% formaldehyde crosslink after washing; high values mean tight binding
In one assay the target is T1, FLI1 (Homo sapiens, UniProt Q01543 1-452).
T1 sequence: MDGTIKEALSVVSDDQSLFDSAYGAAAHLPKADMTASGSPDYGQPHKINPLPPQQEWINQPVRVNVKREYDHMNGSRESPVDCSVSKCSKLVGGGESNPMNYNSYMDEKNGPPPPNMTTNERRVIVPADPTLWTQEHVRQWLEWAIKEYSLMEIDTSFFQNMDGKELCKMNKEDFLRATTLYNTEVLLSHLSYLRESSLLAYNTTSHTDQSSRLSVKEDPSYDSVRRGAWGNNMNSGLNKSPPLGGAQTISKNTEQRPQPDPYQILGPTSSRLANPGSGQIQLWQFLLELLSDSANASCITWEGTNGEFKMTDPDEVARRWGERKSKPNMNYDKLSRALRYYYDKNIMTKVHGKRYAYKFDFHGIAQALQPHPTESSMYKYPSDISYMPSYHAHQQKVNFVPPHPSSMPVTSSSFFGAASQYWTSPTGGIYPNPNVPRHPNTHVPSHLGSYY
To be noted: protein: recombinant; tags: N-terminal GST; dsDNA, one strand shown. The procedure, abridged: (§1)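 Binding signal is given per hexamer as its read frequency for a factor divided by its frequency in the tag-only sample. GST-fused human transcription factors were expressed in yeast, captured on glutathione beads, barcoded with DNA and pooled with that sample, then incubated with 200 nmole of a 16-mer random double-stranded DNA library in Tris/NaCl/DTT/glycerol buffer for 30 min at room temperature. The pools were then washed, crosslinked, proximity-ligated, amplified by PCR and sequenced on an Illumina NextSeq500.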

In the next assay the target is T2, ELK1 (Homo sapiens, UniProt P19419 1-428).
T2 sequence: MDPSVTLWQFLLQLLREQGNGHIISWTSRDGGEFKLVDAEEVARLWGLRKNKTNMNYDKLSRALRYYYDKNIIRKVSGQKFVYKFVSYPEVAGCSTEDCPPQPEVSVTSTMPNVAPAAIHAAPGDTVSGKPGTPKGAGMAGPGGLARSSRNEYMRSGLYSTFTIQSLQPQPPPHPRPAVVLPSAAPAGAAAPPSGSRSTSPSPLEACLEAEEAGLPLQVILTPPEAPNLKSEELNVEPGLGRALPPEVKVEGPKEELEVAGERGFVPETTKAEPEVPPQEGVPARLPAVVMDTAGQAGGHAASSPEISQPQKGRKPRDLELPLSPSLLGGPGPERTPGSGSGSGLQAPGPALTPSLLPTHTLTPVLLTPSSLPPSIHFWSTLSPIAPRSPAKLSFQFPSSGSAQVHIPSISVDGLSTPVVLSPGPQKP
To be noted: protein: recombinant; tags: N-terminal GST; dsDNA, one strand shown. The procedure, abridged:
as §1

In a further assay the target is T3, GABPA (Homo sapiens, UniProt Q06546 1-454).
T3 sequence: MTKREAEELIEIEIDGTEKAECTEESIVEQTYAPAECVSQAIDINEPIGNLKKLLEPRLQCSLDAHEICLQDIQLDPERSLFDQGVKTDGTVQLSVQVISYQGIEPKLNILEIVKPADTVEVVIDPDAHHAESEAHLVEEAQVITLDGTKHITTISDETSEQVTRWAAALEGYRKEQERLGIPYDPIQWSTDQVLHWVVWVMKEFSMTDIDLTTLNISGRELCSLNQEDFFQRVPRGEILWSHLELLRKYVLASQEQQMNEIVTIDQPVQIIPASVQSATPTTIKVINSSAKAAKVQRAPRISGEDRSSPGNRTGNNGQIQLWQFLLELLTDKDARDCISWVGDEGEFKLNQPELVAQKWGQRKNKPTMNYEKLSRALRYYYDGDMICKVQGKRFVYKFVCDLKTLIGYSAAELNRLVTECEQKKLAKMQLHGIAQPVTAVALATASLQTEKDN
As to conditions: protein: recombinant; tags: N-terminal GST; dsDNA, one strand shown. An outline of the steps:
as §1

Another assay addresses T4, ERG (Homo sapiens, UniProt P11308 1-479).
T4 sequence: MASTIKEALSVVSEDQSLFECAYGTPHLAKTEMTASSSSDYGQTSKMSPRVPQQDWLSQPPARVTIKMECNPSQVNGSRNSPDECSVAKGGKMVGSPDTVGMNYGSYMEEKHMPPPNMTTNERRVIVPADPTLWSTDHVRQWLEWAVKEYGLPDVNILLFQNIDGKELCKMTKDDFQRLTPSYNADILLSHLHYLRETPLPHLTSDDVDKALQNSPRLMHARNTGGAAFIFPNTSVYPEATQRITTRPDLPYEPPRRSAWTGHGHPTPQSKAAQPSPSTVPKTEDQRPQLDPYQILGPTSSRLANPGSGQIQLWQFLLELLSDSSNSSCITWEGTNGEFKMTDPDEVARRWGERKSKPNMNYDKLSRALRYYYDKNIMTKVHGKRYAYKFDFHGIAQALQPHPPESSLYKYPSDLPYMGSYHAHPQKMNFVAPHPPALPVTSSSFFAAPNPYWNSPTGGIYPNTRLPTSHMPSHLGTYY
To be noted: protein: recombinant; tags: N-terminal GST; dsDNA, one strand shown. An outline of the steps:
as §1

A further assay addresses ELF1 (Homo sapiens, UniProt P32519 1-619). To be noted: protein: recombinant; tags: N-terminal GST; dsDNA, one strand shown. An outline of the steps: as §1
The target of a further assay is SPI1 (Homo sapiens, UniProt P17947 1-270). As to conditions: protein: recombinant; tags: N-terminal GST; dsDNA, one strand shown. The procedure, abridged: as §1
The next assay deals with SPIB (Homo sapiens, UniProt Q01892 1-262). As to conditions: protein: recombinant; tags: N-terminal GST; dsDNA, one strand shown. The procedure, abridged: as §1
The target of the next assay is T5, FEV (Homo sapiens, UniProt Q99581 1-238).
T5 sequence: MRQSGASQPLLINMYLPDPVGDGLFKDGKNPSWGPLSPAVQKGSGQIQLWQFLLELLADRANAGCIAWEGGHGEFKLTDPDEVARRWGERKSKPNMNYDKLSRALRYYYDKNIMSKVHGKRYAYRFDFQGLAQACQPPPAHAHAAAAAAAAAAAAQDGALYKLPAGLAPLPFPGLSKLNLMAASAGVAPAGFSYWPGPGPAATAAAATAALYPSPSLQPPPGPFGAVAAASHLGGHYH
As to conditions: protein: recombinant; tags: N-terminal GST; dsDNA, one strand shown. The procedure, abridged:
as §1

For another assay, the target named is ETV5 (Homo sapiens, UniProt P41161 1-510). To be noted: protein: recombinant; tags: N-terminal GST; dsDNA, one strand shown. The procedure, abridged:
as §1

A further assay has as its target HSF1 (Homo sapiens, UniProt Q00613 1-529). To be noted: protein: recombinant; tags: N-terminal GST; chain copies: 3; dsDNA, one strand shown. An outline of the steps:
as §1

The next assay has as its target ELF4 (Homo sapiens, UniProt Q99607 1-663). To be noted: protein: recombinant; tags: N-terminal GST; dsDNA, one strand shown. The procedure, abridged: as §1
Another assay addresses T6, ELF3 (Homo sapiens, UniProt P78545 1-371).
T6 sequence: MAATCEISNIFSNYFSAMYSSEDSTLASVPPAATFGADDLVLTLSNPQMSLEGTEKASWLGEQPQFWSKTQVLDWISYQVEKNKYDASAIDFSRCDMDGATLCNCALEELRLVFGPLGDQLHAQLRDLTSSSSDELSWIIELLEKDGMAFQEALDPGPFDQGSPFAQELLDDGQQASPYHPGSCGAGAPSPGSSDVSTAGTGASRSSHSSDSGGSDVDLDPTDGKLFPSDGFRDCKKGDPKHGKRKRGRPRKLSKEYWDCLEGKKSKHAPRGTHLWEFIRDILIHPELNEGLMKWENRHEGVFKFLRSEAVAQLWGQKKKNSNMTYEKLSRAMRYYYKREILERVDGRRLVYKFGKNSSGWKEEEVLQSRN
As to conditions: protein: recombinant; tags: N-terminal GST; dsDNA, one strand shown. An outline of the steps:
as §1

For a further assay, the target named is ETV1 (Homo sapiens, UniProt P50549 1-477). To be noted: protein: recombinant; tags: N-terminal GST; dsDNA, one strand shown. An outline of the steps: as §1
The next assay addresses T7, EHF (Homo sapiens, UniProt Q9NZC4 1-300).
T7 sequence: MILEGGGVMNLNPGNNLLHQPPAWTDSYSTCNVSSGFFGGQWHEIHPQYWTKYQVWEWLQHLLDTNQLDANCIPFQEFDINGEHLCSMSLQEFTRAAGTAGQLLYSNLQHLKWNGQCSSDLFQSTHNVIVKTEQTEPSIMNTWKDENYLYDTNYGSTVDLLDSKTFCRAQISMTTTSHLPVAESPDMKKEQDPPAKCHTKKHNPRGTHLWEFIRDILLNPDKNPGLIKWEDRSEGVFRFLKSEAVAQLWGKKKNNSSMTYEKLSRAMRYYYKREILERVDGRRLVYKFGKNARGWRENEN
To be noted: protein: recombinant; tags: N-terminal GST; dsDNA, one strand shown. The procedure, abridged: as §1

Another assay concerns the target T8, ELK4 (Homo sapiens, UniProt P28324-2 1-405).
T8 sequence: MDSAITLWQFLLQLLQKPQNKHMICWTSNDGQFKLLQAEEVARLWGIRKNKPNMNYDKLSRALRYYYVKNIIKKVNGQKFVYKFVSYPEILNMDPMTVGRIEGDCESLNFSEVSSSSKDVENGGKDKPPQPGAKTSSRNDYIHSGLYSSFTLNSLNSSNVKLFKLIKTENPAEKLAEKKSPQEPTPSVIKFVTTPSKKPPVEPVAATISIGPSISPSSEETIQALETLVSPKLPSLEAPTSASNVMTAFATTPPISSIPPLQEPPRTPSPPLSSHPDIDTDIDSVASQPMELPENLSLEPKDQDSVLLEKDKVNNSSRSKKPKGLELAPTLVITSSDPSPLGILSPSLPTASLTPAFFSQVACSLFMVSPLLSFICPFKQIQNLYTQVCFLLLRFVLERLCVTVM
To be noted: protein: recombinant; tags: N-terminal GST; dsDNA, one strand shown. The procedure, abridged: as §1

Another assay concerns the target T9, ETV2 (Homo sapiens, UniProt O00321 1-342).
T9 sequence: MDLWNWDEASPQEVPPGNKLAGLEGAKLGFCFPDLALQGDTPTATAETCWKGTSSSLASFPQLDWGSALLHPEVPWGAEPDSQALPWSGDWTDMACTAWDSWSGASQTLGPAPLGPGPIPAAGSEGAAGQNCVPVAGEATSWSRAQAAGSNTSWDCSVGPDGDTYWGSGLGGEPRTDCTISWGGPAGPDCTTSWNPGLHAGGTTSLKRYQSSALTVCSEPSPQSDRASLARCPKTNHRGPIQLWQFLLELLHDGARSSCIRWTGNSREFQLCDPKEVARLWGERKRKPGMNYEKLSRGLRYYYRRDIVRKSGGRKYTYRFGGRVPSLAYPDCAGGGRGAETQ
As to conditions: protein: recombinant; tags: N-terminal GST; dsDNA, one strand shown. An outline of the steps:
as §1

Sequence of ETV5 (P41161 whole entry): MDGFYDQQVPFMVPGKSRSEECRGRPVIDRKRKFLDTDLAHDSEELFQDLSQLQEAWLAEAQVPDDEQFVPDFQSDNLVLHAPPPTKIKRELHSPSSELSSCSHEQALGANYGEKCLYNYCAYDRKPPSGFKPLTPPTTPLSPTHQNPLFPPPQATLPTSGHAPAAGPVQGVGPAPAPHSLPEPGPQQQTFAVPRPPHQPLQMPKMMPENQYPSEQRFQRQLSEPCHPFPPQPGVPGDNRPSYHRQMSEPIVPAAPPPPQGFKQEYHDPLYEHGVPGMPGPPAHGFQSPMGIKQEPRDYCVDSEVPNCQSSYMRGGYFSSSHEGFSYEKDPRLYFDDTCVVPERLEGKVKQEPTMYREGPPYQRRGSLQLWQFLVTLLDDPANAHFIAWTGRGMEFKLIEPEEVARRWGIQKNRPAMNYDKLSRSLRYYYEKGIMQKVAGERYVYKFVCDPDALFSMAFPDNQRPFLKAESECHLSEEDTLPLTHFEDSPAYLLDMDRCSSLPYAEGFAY
Sequence of ELF1 (P32519 whole entry): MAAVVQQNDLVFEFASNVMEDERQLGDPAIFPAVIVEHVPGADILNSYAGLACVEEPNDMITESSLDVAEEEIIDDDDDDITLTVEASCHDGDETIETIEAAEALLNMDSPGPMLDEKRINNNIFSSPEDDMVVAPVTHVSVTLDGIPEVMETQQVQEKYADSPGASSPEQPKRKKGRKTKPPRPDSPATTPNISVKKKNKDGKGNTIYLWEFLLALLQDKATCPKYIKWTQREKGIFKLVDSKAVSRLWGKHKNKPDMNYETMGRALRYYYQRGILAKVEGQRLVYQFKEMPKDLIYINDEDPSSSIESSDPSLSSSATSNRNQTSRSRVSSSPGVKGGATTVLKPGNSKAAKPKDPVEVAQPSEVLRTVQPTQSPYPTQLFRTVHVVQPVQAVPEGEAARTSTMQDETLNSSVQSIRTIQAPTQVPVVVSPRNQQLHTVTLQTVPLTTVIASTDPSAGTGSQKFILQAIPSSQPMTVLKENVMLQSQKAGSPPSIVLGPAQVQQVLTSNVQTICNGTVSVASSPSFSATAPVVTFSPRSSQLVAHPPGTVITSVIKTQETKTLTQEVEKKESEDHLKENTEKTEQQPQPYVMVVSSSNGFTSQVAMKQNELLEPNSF
Sequence of HSF1 (Q00613 whole entry): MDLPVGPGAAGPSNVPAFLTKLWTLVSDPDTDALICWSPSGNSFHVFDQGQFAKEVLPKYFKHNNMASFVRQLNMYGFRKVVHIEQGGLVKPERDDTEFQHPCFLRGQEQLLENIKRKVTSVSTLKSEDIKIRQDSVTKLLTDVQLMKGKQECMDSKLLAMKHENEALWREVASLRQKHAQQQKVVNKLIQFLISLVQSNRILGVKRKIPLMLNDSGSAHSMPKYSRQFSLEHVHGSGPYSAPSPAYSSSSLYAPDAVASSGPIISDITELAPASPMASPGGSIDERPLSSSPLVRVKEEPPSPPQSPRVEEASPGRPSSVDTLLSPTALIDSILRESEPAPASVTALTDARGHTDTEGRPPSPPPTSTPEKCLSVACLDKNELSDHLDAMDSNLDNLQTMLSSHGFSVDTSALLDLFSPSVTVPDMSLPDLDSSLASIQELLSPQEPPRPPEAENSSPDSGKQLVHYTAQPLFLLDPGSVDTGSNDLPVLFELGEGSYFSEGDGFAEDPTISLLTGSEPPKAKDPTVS
Sequence of ELF4 (Q99607 whole entry): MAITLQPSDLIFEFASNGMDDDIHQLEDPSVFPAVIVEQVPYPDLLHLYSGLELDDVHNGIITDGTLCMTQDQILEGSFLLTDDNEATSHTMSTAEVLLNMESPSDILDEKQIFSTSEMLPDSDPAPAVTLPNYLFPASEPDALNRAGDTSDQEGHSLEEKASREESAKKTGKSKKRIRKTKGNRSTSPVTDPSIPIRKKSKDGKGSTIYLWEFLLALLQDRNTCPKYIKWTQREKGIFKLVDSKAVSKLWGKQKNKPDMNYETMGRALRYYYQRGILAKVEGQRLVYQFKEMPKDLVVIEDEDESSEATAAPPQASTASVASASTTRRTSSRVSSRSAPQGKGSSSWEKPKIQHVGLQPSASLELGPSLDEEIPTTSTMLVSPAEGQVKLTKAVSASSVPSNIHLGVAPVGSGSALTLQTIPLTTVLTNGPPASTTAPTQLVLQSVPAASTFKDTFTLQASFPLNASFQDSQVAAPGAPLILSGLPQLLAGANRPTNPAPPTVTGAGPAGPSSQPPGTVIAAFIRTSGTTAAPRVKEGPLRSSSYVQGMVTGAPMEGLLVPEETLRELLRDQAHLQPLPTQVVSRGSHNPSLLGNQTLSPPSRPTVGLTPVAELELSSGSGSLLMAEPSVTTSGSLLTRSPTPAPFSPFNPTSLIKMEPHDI
Sequence of ETV1 (P50549 whole entry): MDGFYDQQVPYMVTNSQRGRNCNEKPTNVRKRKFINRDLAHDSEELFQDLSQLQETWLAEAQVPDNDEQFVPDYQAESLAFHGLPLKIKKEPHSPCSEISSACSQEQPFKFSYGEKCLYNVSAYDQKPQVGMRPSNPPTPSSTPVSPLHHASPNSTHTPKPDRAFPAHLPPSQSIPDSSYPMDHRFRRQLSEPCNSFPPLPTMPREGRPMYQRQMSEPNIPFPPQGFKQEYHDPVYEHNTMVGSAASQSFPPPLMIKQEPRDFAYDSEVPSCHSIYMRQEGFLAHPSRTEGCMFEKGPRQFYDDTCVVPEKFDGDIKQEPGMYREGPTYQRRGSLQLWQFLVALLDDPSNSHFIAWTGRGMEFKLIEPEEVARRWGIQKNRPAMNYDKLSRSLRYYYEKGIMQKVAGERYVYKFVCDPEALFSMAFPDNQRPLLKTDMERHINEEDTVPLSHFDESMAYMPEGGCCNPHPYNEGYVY
Sequence of SPIB (Q01892 whole entry): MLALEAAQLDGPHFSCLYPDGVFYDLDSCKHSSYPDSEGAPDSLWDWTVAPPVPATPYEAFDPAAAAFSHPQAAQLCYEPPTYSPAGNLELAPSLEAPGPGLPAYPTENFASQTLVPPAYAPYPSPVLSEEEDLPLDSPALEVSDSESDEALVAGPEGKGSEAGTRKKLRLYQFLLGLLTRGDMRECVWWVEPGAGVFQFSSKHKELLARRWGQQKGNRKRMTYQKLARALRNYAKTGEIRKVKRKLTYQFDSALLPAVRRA

Consider AATGGA, for which the binding signal in the assay with FLI1 is 1.01 fold enrichment (6-mer frequency, TF over GST control); with ELK1, 1.01 fold enrichment (6-mer frequency, TF over GST control); with GABPA, 1.01 fold enrichment (6-mer frequency, TF over GST control); with ERG, 1.06 fold enrichment (6-mer frequency, TF over GST control); in the assay with ELF1 it was 1.03 fold enrichment (6-mer frequency, TF over GST control); with SPI1, 1.06 fold enrichment (6-mer frequency, TF over GST control). In addition, the binding signal with SPIB is 1.06 fold enrichment (6-mer frequency, TF over GST control); with FEV, 1.09 fold enrichment (6-mer frequency, TF over GST control); in the assay with ETV5 it was 1.05 fold enrichment (6-mer frequency, TF over GST control); with HSF1, 1.12 fold enrichment (6-mer frequency, TF over GST control); in the assay with ELF4 it was 1.08 fold enrichment (6-mer frequency, TF over GST control); in the assay with ELF3 it was 1.05 fold enrichment (6-mer frequency, TF over GST control). Besides, the binding signal with ETV1 was 1.07 fold enrichment (6-mer frequency, TF over GST control).

Regarding TCGATG, the binding signal is 1.04 fold enrichment (6-mer frequency, TF over GST control) in the assay with FLI1; 1.14 fold enrichment (6-mer frequency, TF over GST control) with ELK1; 1.12 fold enrichment (6-mer frequency, TF over GST control) with GABPA; 1.06 fold enrichment (6-mer frequency, TF over GST control) in the assay with ERG; 1.11 fold enrichment (6-mer frequency, TF over GST control) in the assay with ELF1; 1.09 fold enrichment (6-mer frequency, TF over GST control) with EHF. Further, the binding signal with SPI1 was 1.17 fold enrichment (6-mer frequency, TF over GST control); with SPIB it was 1.06 fold enrichment (6-mer frequency, TF over GST control); with ETV5, 1.11 fold enrichment (6-mer frequency, TF over GST control); with HSF1, 1.26 fold enrichment (6-mer frequency, TF over GST control); with ELF4 it was 1.2 fold enrichment (6-mer frequency, TF over GST control); in the assay with ELK4, 1.09 fold enrichment (6-mer frequency, TF over GST control). For the same sequence, the binding signal was 1.03 fold enrichment (6-mer frequency, TF over GST control) in the assay with ETV2; 1.1 fold enrichment (6-mer frequency, TF over GST control) with ELF3; 1.11 fold enrichment (6-mer frequency, TF over GST control) with ETV1.
